# Source: PubChem BioAssay (Tox21)
# Results filed as inconclusive are left out. A call without a number means that no potency is given here. Calls of active or inactive are those of the source. The call rests on the fitted dose curve; in most records, active means well fitted curve in the direction sought with a large enough effect in the repeat runs; inconclusive means weak or mixed curves; inactive means no such curve, though single readings can be large; an effect the other way counts as inactive or inconclusive.
# Tests used:
# [1] = biological target: Cytochrome P450 2D6 (Homo sapiens) (UniProt P10635); assay: Cytochrome P450 Family 2 Subfamily D Member 6 (CYP2D6) small molecule antagonists: luciferase reporter qHTS assay (AID 1671196); conditions: P450-Glo CYP2D6 enzyme assay, luciferin luminescence, 1 h; series mostly up to 115 µM; further: nearly all actives have a fitted effect of over 50% in size
# Chain of Cytochrome P450 2D6 (Homo sapiens) (P10635 whole entry, looked up): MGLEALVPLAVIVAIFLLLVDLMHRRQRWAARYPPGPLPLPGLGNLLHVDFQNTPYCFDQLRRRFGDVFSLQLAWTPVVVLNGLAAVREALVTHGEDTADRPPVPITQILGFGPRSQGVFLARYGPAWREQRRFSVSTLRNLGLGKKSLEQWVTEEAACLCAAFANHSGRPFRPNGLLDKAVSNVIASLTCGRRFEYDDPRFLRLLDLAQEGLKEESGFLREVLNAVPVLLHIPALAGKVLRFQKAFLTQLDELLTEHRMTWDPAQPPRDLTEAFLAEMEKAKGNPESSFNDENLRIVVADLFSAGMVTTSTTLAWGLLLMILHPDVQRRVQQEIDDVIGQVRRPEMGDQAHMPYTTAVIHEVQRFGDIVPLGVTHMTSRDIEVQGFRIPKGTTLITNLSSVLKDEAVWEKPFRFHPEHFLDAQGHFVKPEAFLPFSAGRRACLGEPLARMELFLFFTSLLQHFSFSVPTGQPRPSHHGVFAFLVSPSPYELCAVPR
# Method in brief: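 Chemicals tested for interference with CYP2D6 activity; proluciferin substrate, NADPH regeneration, 1 h at room temperature, luminescent detection.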
# [2] = biological target: Cytochrome P450 2C19 (Homo sapiens) (UniProt P33261); assay: Cytochrome P450 Family 2 Subfamily C Member 19 (CYP2C19) small molecule antagonists: luciferase reporter qHTS assay (AID 1671197); conditions: P450-Glo CYP2C19 enzyme, luciferin luminescence, 1 h; series mostly up to 115 µM; further: nearly all actives have a fitted effect of over 65% in size
# Chain of Cytochrome P450 2C19 (Homo sapiens) (P33261 whole entry, looked up): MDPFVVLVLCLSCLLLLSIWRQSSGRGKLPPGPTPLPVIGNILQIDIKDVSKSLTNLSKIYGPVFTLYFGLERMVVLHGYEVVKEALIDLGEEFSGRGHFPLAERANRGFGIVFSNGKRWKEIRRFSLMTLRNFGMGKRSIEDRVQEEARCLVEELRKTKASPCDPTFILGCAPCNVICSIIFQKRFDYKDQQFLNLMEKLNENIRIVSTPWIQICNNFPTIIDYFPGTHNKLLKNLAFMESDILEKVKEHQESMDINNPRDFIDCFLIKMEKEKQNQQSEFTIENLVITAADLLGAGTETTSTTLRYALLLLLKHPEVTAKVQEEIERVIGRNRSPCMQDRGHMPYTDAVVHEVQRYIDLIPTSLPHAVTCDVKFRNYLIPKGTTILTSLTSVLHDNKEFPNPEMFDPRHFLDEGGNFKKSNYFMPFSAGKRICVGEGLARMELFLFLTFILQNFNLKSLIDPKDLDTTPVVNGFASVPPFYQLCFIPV
# Method in brief: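 Relative luminescence units recorded 20 min after the detection reagent stopped a 1 h, 37C CYP2C19 reaction on proluciferin substrate, which was started by NADPH regeneration following 10 min room-temperature compound preincubation; ketoconazole positive control.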
# [3] = biological target: Cytochrome P450 2C9 (Homo sapiens) (UniProt P11712); assay: Cytochrome P450 Family 2 Subfamily C Member 9 (CYP2C9) small molecule antagonists: luciferase reporter qHTS assay (AID 1671198); conditions: P450-Glo CYP2C9 enzyme assay, luciferin luminescence; series mostly up to 115 µM; further: nearly all actives have a fitted effect of over 50% in size
# Chain of Cytochrome P450 2C9 (Homo sapiens) (P11712 whole entry, looked up): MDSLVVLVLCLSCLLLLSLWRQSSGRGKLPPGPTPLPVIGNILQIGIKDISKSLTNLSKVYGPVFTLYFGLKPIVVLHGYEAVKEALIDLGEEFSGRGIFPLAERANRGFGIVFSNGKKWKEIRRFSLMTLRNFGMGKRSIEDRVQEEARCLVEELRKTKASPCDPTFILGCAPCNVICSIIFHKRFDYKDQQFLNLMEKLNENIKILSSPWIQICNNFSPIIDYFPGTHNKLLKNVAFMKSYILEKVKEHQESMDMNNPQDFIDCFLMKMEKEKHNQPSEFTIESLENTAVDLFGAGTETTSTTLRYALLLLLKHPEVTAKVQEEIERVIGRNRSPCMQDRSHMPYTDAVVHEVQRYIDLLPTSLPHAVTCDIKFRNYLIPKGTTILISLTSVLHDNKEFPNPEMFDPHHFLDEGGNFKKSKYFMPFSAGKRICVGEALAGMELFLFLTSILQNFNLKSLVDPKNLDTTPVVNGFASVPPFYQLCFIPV
# Method in brief: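 CYP2C9 activity was measured with a P450-Glo proluciferin substrate. Enzyme–substrate mix was held with compound for 10 min at room temperature, then NADPH regeneration solution was added for 1 h at 37C. Luciferin product was read as luminescence.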
# [4] = biological target: Voltage-gated inwardly rectifying potassium channel KCNH2 (Homo sapiens) (UniProt Q12809); assay: Human Ether-a-go-go-Related Gene (hERG) channel small molecule antagonists: fluorescence cell-based qHTS assay (AID 1671200); conditions: hERG-U2OS cells, FluxOR thallium flux fluorescence; series mostly up to 76.8 µM; further: nearly all actives have a fitted effect of over 50% in size
# Chain of Voltage-gated inwardly rectifying potassium channel KCNH2 (Homo sapiens) (Q12809 whole entry, looked up): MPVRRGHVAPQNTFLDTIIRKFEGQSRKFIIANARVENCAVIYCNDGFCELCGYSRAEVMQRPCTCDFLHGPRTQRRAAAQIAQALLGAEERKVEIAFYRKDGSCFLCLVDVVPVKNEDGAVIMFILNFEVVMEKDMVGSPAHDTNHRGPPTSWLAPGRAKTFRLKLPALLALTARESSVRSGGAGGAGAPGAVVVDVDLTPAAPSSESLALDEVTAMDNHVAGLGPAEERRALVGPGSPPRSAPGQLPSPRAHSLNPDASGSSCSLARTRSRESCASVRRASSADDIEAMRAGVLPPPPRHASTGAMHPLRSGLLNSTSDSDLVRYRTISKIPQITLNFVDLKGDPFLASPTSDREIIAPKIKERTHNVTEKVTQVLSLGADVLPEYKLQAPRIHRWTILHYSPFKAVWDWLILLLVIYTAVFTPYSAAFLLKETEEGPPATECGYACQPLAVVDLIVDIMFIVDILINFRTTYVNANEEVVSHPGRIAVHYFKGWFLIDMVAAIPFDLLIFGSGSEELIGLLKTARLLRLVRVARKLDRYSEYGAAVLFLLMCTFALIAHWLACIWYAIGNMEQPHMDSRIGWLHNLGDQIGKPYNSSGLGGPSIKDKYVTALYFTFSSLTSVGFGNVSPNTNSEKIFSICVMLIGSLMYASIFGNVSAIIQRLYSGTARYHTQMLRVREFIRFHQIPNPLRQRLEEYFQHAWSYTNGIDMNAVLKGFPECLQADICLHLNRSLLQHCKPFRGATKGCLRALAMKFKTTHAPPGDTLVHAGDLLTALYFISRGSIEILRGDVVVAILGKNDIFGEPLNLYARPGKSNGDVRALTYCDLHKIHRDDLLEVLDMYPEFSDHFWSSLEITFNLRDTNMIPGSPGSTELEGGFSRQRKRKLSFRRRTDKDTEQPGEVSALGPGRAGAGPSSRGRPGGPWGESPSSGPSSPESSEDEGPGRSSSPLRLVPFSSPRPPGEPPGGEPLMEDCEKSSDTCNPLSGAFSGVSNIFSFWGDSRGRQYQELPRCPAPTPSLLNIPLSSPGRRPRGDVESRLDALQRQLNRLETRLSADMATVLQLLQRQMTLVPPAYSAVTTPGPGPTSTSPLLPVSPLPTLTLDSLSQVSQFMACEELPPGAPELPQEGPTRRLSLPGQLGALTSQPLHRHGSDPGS
# Method in brief: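 U2OS cells expressing the channel were plated at 1000 cells/well, incubated overnight at 37 C, then loaded with FluxOR II thallium-sensitive dye for 1 h at room temperature in the dark, with a further 10 min at room temperature before stimulation.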
# [5] = biological target: Cytochrome P450 3A4 (Homo sapiens) (UniProt P08684); assay: Cytochrome P450 Family 3 Subfamily A Member 4 (CYP3A4) small molecule antagonists: luciferase reporter qHTS assay (AID 1671201); conditions: P450-Glo CYP3A4 enzyme, luciferin luminescence, 1 h; series mostly up to 115 µM; further: nearly all actives have a fitted effect of over 50% in size
# Chain of Cytochrome P450 3A4 (Homo sapiens) (P08684 whole entry, looked up): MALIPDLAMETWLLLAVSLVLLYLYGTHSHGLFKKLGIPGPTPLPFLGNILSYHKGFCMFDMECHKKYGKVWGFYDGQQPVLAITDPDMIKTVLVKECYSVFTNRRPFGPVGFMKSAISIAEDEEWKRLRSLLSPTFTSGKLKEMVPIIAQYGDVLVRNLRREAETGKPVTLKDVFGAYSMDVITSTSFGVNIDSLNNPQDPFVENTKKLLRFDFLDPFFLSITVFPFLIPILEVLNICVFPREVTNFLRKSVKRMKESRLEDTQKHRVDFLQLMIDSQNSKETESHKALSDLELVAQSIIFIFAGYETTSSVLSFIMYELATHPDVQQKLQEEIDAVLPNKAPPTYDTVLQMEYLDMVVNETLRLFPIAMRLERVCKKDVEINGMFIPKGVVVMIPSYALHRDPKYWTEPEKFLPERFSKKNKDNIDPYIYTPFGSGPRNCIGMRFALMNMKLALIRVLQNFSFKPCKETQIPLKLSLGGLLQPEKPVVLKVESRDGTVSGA
# Method in brief: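 P450-Glo CYP3A4 system with proluciferin substrate; compounds preincubated 10 min RT with enzyme-substrate mix, then NADPH regeneration added for 1 h RT. Detection reagent 20 min, luminescence read as relative luminescence units.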
# [6] = biological target: Cytochrome P450 1A2 (Homo sapiens) (UniProt P05177); assay: Cytochrome P450 Family 1 Subfamily A Member 2 (CYP1A2) small molecule antagonists: luciferase reporter qHTS assay (AID 1671199); conditions: P450-Glo CYP1A2 enzyme, luciferin luminescence, 1 h; series mostly up to 115 µM; further: nearly all actives have a fitted effect of over 50% in size
# Chain of Cytochrome P450 1A2 (Homo sapiens) (P05177 whole entry, looked up): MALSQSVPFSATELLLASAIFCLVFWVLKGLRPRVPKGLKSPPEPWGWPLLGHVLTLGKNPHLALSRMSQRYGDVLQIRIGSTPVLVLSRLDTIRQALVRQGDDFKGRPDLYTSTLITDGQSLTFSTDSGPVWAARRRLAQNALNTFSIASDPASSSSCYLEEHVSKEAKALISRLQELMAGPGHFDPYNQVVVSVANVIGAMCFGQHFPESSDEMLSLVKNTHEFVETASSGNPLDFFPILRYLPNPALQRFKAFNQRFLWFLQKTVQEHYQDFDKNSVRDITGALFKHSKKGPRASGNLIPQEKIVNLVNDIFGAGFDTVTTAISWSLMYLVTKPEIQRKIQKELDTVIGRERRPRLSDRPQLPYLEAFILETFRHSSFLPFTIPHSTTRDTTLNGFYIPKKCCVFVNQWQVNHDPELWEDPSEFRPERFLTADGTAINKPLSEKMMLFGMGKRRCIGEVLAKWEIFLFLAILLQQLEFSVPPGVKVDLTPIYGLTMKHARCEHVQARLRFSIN
# Method in brief: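 Read-out is luminescence from luciferin detection reagent (20 min) proportional to CYP1A2 activity; compounds in DMSO preincubated 10 min with enzyme and proluciferin substrate, then NADPH regeneration solution, 1 h, room temperature.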
# Potency means the concentration at half of the fitted maximal effect.
Compound,Potency [1],Potency [2],Potency [3],Potency [4],Potency [5],Potency [6]
C1=CCC(c2ccccc2)CC1 (stereo not drawn),inactive,inactive,inactive,inactive,inactive,
Cc1nc2n(c(=O)c1CCN1CCC(C(=O)c3ccc(F)cc3)CC1)CCS2,0.49 µM (active),inactive,,9.52 µM (active),,
CC(C)=CC(C)(C)C,inactive,inactive,inactive,inactive,inactive,
CC1=CC[C@H](CC=O)C1(C)C,inactive,inactive,,inactive,63.3 µM (active),31.7 µM (active)
C=C(C)C(=O)OCCCCCCOC(=O)C(=C)C,inactive,,35.6 µM (active),inactive,inactive,39.9 µM (active)
C=C(C)[C@@H]1CC[C@@H](C)C[C@@H]1O,inactive,inactive,inactive,inactive,inactive,
O=S1(=O)CCCC1,inactive,inactive,inactive,inactive,inactive,
C[C@H](CCC(=O)NCC(=O)O)[C@H]1CC[C@H]2[C@@H]3[C@H](O)C[C@@H]4C[C@H](O)CC[C@]4(C)[C@H]3C[C@H](O)[C@]12C,inactive,inactive,,inactive,inactive,inactive
CCCCCC1CCCC(=O)O1 (stereo not drawn),inactive,79.6 µM (active),inactive,inactive,inactive,
